Laboratory results from PubChem BioAssay AID2284105 (EPA ToxCast).
Results filed as inconclusive are left out. The source made the active and inactive calls. The calls were made as follows: active = hit-call score of the fitted dose curve at least 0.9, where 1 is the maximum; inconclusive = response in the unintended direction; inactive = score below 0.9.

Molecular target: human Monoamine Oxidase A (MAO-A), MAOA (gene 4128) (UniProt P21397)
Test: ERF_FR_ENZ_hMAOA: Eurofins (ERF) Enzymatic LeadHunter Assay for human Monoamine Oxidase A (MAO-A)
Protocol: ERF_FR_ENZ_hMAOA is a biochemical, single-readout assay that uses extracted gene-proteins in a cell-free assay. Measurements were taken 0.33 hour after chemical dosing in a 96-well plate. See Monoamine Oxidase A (MAO-A) Human Enzymatic Assay, Cerep.ERF_FR_ENZ_hMAOA is an assay component calculated from the ERF_FR_ENZ_hMAOA assay. It is designed to measure enzyme activity using a type of enzyme reporter as detected by fluorescence intensity with spectrophotometry technology.Data from the assay component ERF_FR_ENZ_hMAOA was analyzed at the assay endpoint, ERF_FR_ENZ_hMAOA, in the positive analysis fitting direction relative to DMSO as the negative control and baseline of activity. Using a type of enzyme reporter, loss-of-signal activity can be used to understand changes in enzymatic activity as they relate to gene MAOA. To generalize the intended target to other relatable targets, this assay endpoint is annotated to the […] intended target family, where the subfamily is monoamine oxidase.
Human cells are incubated for 45 minutes at room temprature with Kynuramine, diHCl at 350 uM as sunstrate. Test Sample Requirements: Minimum for 1) Screen: 60 ul of 10 mM stock -OR- 1 mg (pre-weighed) for 10 uM final testing. 2) Dose Response: 90 ul of 10 mM stock -OR- 1 mg (pre-weighed) for a top concentration at 10 uM.

Chain of human Monoamine Oxidase A (MAO-A), MAOA (gene 4128) (P21397 whole entry, looked up): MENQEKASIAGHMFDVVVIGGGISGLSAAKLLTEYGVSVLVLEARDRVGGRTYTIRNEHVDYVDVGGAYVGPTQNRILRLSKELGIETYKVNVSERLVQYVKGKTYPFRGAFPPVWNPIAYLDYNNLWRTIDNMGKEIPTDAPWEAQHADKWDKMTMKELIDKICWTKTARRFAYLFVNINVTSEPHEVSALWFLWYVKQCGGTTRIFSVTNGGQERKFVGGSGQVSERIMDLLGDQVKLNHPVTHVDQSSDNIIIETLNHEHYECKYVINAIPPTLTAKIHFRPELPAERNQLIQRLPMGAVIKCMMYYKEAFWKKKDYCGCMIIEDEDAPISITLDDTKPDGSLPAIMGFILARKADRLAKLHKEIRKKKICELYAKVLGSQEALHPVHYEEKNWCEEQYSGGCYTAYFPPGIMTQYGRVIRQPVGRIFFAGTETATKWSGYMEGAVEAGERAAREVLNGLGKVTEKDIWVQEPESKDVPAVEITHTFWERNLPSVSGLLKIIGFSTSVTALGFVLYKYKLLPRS

| Structure (SMILES) | outcome |
| --- | --- |
| COc1cc(CCC(=O)CC(=O)CCc2ccc(O)c(OC)c2)ccc1O | inactive |
| COc1cc(/C=C/C(=O)CC(=O)/C=C/c2ccc(O)c(OC)c2)ccc1O | inactive |
